# Compound activity (PubChem)
# Mtb FBA inh: Mtb FBA enzyme inhibitors, primary screen, biochemical, fluorescence, strain H37Rv; Fructose-bisphosphate aldolase (Mycobacterium tuberculosis (strain ATCC 25618 / H37Rv)), …; AID 588726, 2011; inhibition, % at 1 µM; purified M. tuberculosis FBA, fluorescence read-out; hit rate 2.3% among 360,000; in the data active means inhibition above about 27%
# Target sequence (P9WQA3 whole entry, looked up): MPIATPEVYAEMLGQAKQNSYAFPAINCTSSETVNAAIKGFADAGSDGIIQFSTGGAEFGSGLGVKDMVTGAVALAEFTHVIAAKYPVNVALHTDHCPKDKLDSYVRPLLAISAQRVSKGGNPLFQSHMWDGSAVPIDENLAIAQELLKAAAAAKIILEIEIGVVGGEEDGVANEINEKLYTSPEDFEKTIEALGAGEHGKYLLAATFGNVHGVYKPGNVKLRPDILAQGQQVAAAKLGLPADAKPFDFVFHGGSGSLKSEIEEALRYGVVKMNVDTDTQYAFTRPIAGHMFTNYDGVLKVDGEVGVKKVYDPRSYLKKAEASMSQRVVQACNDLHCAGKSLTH
# Vc quorum ag: inducers of Vibrio cholerae quorum light production without autoinducers, primary screen, BH1578 luxS cqsA deficient, single point; V. cholerae BH1578 lux reporter, luminescence, 6 h; hit rate 0.16% among 350,000; activation, % at 18.7 µM; AID 588436, 2011; in the data active means activation mostly above about 9.7%, no sharp cut-off
# GDH-TPI counter-1: GDH-TPI coupling enzyme inhibitors, primary screen, artefact control for M. tuberculosis FBA inhibitor project, biochemical, absorbance, full deck; GDH-TPI coupled enzyme counterscreen, NADH absorbance; inhibition, % at 4.8 µM; hit rate 1.2% among 360,000
# CCHFV vOTU inh: CCHFV vOTU protease inhibitors, primary screen, biochemical, Pep-AMC substrate, fluorescence. inhibition, % at 11.5 µM. hit rate 0.55% among 370,000. Crimean-Congo hemorrhagic fever virus L polyprotein viral ovarian tumor (vOTU) protease …. AID 651958, 2012
# Mtb FBA inh conf: M. tuberculosis aldolase blockers, biochemical, fluorescence, strain H37Rv, confirmation; purified M. tuberculosis FBA, fluorescence read-out; inhibition, % at 1 µM; hit rate 78% among 5,600; shares compounds with Mtb FBA inh; in the data active means inhibition above about 27%
# GDH-TPI counter-2: GDH-TPI coupling enzyme inhibitors, artefact control for M. tuberculosis FBA inhibitor project, biochemical, fluorescence, high throughput. inhibition, % at 1 µM. AID 652141, 2013. shares compounds with Mtb FBA inh. hit rate 81% among 5,600. GDH-TPI coupled enzyme counterscreen; in the data active means inhibition above about 10%
# GDH-TPI dose: GDH-TPI coupling enzyme inhibitors, dose response, artefact control for M. tuberculosis FBA inhibitor project, biochemical, fluorescence, IC50. hit rate 79% among 170. GDH-TPI coupled enzyme assay, artifact counterscreen. IC50, µM. shares compounds with Mtb FBA inh; call rule not given here
# A number is an active result; – = inactive; · = no result shown; + = active, no number. Only some compounds are listed: those with a hit (about 3.9% of all), similar ones and a draw of the others. Unless noted, no stated cut-off is given here; in the data, active means inhibition above about 30%; inactive means the rest.
SMILES,Mtb FBA inh,Vc quorum ag,GDH-TPI counter-1,CCHFV vOTU inh,Mtb FBA inh conf,GDH-TPI counter-2,others
Cc1ccccc1NC(=O)CSc1nc(N)c(C#N)c(-c2cccs2)c1C#N,–,–,–,–,·,·,
CCN(CC)C(=O)c1cc2c(=O)c3cc(F)ccc3oc2nc1C,–,–,–,–,·,·,
CCN(CC)Cc1c(O)ccc2c(=O)c(-c3ccccc3Cl)coc12,85,–,31,–,+,+,
NC(=O)c1oc2ccc(Cl)cc2c1N,87,–,–,–,100,69,
Cn1cnnc1SCc1ccc(C(=O)N=Nc2c(O)n(Cc3ccc(Cl)cc3)c3ccccc23)cc1,–,–,–,–,·,·,
CCOC(=O)c1c(C)c(C(=O)NCCCN2CCCC2=O)c(C)n1CC,–,–,–,–,·,·,
CCOc1ccc(C(=O)Nc2cccc(C(C)=O)c2)cc1[N+](=O)[O-],–,–,–,–,·,·,
Cc1ccc(NC(NC(=O)c2ccccc2[N+](=O)[O-])C(Cl)(Cl)Cl)cc1 (stereo not given),–,–,–,–,·,·,
CCOC(=O)c1oc2nc(C)c3c(c2c1N)CC(C)(C)OC3,34,–,–,–,100,75,
COCc1cn(CC(C)n2c(=O)c3ccccc3n2Cc2cc(C(C)C)no2)nn1 (stereo not given),·,·,·,–,·,·,
CCn1ncc(-c2cc(C(=O)O)no2)c1C,·,·,·,–,·,·,
N#Cc1c(-c2ccco2)cc(C2CC2)nc1N,49,–,–,–,–,–,GDH-TPI dose=2.6
O=C(OCc1ccc(Br)cc1F)c1cc2ccccc2oc1=O,67,–,–,–,191,153,
O=c1oc(CCO)cc2ccc(C#Cc3ccsc3)cc12,45,–,–,–,82,52,
CCc1nc(N2CCN(C(C)=O)CC2)c(C#N)c2c1COC(C)(C)C2,36,–,–,–,–,–,
COc1ccc2oc(C(=O)OCC(=O)NC(C)(C#N)C3CC3)c(C)c2c1 (stereo not given),31,–,–,–,–,24,
Cc1ccc(C)c(-n2c3nc(=O)n(C)c(=O)c-3cc3ccccc32)c1,100,–,–,–,+,+,
CC12CCC(=O)N1c1c(sc3nc(N4CCOCC4)c4c(c13)CCCC4)C(=O)N2 (stereo not given),63,–,–,–,122,113,
Cc1ccc(-c2nc3ncccc3o2)cc1NC(=O)c1ccccc1,–,–,–,–,·,·,
Cn1c(=O)c2c(C(=O)O)cc(-c3ccccc3)nc2n(Cc2ccccc2)c1=O,–,–,–,–,·,·,
CC1=C(C(=O)OC2CCCCCC2)C(c2ccc(C)o2)C2=C(CCCC2=O)N1 (stereo not given),–,–,–,–,·,·,
Cc1cccc(NC(=O)COC(=O)[C@@H]2CCCN2C(=O)c2cccs2)c1,–,–,–,–,·,·,
N#C/C(=C\c1cccc(NC(=O)c2ccccc2Cl)c1)C(=O)NCCc1ccccc1,–,–,–,–,·,·,
C#CCOCCOCCOCCNc1nc(N2CCN(C(=O)[C@H](CO)n3cc([C@@H](N)C(C)C)nn3)CC2)nc(N2CCN(C(=O)[C@H](CCC(=O)O)n3cc([C@@H](N)CCCCN)nn3)CC2)n1,–,–,–,–,·,·,
CC(C)CC(=O)Nc1cccc(-c2nc3ncccc3o2)c1,31.6,–,–,–,–,–,
SMILES,Mtb FBA inh,Vc quorum ag,GDH-TPI counter-1,CCHFV vOTU inh,Mtb FBA inh conf,GDH-TPI counter-2,others
c1ccc2c(c1)COc1c3ncccc3nn1-2,33,–,–,–,37,32,
COc1ccccc1CNC(=O)COC(=O)c1nccnc1N,48,–,–,–,–,–,
Cc1ccc2c(Cl)c(Cc3ccccc3)c(=S)[nH]c2n1,–,–,–,–,·,·,
O=C(NCc1ccccc1)N(Cc1cc2cc3c(cc2[nH]c1=O)OCCO3)CC1CCCO1 (stereo not given),28,–,–,–,54,52,
CN1C(=O)c2ccc(N(C)C)cc2C1=O,–,–,–,–,·,·,
COc1ccc(-c2cc(-c3ccco3)[nH]c(=O)c2C#N)cc1OC,49,–,–,–,44,36,
O=C(COC(=O)c1cc2ccccc2oc1=O)Nc1cccc(Br)c1,–,–,–,–,·,·,
CC(=O)Nc1ccc(S(=O)(=O)c2c(N)n(CCN3CCOCC3)c3nc4ccccc4nc23)cc1,60,–,–,–,170,129,
CC(C)c1ccccc1OCCNC(=S)NC(=O)c1cccnc1,–,–,–,–,·,·,
O=C(COC(=O)c1ccccc1Br)NCC1CCCCC1,–,–,–,–,·,·,
Cc1cc(=O)oc2cc(OCC(=O)OCC(=O)Nc3ccc(C(N)=O)cc3)ccc12,–,–,–,–,·,·,
Cc1cc(Nc2ccc(O)cc2)n2c(nc3ccccc32)c1C#N,–,–,–,–,·,·,
COc1ccc2[nH]c(=O)c(-c3noc(-c4ccccc4)n3)cc2c1,32,–,–,–,165,117,
Cc1cc(C)c2nc(-c3ccccn3)cc(C(=O)Nn3cnnc3)c2c1,–,–,–,–,·,·,
CCC1CCCCN1C(=O)c1noc(C(C)C)c1[N+](=O)[O-] (stereo not given),–,–,–,–,·,·,
COc1ccc2[nH]c(=O)c(-c3nnn(-c4ccccc4)n3)cc2c1,34,–,–,–,176,128,
CCOC(=O)c1cc(-c2ccc(C)cc2)nc2nc(SC)[nH]c(=O)c12,40,–,–,–,151,159,
COc1ccc(-c2c(NC(=O)C(C)C)n(C)c3ccccc3c2=O)cc1,37,–,–,–,+,+,
COc1ccc(C(=O)OCC(=O)N(Cc2ccccc2)Cc2ccccc2)c(O)c1,–,–,–,–,·,·,
CN(C)CCNC(=O)c1ccc2c(c1)N(Cc1ccc(F)cc1)CCS2,87,–,–,–,–,–,
CNc1cccc(-c2ccc(N3CCN(C)CC3)nc2)n1,54,–,–,–,–,–,GDH-TPI dose=3.5
COc1cc(NS(=O)(=O)c2cc(C(=O)NCCc3ccccn3)ccc2OC)cc(OC)c1,–,–,–,–,·,·,
Cc1cc(C)nc(NC(=O)COc2cc(Cl)cc(Cl)c2)n1,–,–,–,–,·,·,
CCCc1nc(N2CCOCC2)c(C#N)c2c1CCCC2,30,–,–,–,168,141,
Cc1c(Br)c(=O)oc2c(C)c(O)ccc12,41,–,–,–,196,169,
COc1ccc(NC(=O)c2cc3c(=O)n4ccccc4nc3n2C)c(OC)c1,–,–,–,–,·,·,
CCCn1c(=O)[nH]c(=O)c2c(C(=O)OCC)cc(-c3cccs3)nc21,89,–,–,–,100,87,
CCOc1ccc(/C=N/NC(=S)NC2CC3CCC2C3)cc1 (stereo not given),30.6,–,–,–,–,–,
